CF NFkB inh = blocks PAF-induced NF-kB reporter in cystic fibrosis cells; hit rate 0.86% among 360,000; AID 588850; inhibition, % at 5 µM; KKLEB NF-kB-GFP reporter, GFP fluorescence overnight;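 active means at least 50% inhibition at 5 µM, scaled per plate between neutral and stimulator controls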;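 further: PAF is a Pseudomonas aeruginosa culture filtrate used as stimulus; plate controls were PAF-stimulated DMSO wells for no effect and unstimulated DMSO wells for full effect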
KKLEB cytotox = counter-screen for CF NF-kB inhibitors: cytotoxicity. AID 602141. activity change (cytotoxicity), % at 5 µM. hit rate 0.36% among 360,000. KKLEB CF airway cells viability, ATPlite luminescence, overnight; active compounds read low; cells stimulated with P. aeruginosa culture filtrate;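 active means corrected activity change at or below -50% at 5 µM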
Peg3 prom inh = reduces Peg3 promoter-driven luciferase expression in HeLa; HeLa PEG-Prom luciferase reporter, luminescence, overnight; inhibition, % at 20 µM; AID 588405; hit rate 1.7% among 360,000;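 active means inhibition of at least 50% at 20 µM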
Shn3 3UTR inh = inhibitors of Schnurri-3 3'UTR reporter in osteoblasts; Clone20 osteoblast Shn3 3'UTR firefly luciferase, 24 h; inhibition, % at 12.5 µM; AID 588674; hit rate 0.52% among 360,000;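 active means mean inhibition of at least 75% with every replicate also reaching 75%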;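 further: 0% = median of neutral control wells and 100% = pilot-screen positive control compound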
HIF-2a inh = HIF-2a inhibition; 786-0 RCC cells HIF-2a reporter, luciferase luminescence, overnight; inhibition, % at 18.8 µM; hit rate 0.72% among 360,000; AID 624352;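 active means inhibition of the luminescence signal of 40% or more relative to plate controls, in a single-dose primary screen at 18.75 µM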
MITF TRPM1 inh = MITF TRPM1 promoter inhibition in SK-MEL-5 cells; inhibition, % at 12.5 µM; hit rate 0.83% among 330,000; SK-MEL-5 TRPM1 promoter luciferase, 24 h; AID 488899;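 active means mean inhibition across replicates of 60% or more, whatever share of single replicates reaches that level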
An asterisk follows results filed as active; ? = inconclusive; / = no result shown. Sampled rows, rich in hits. Any-hit rate of the full collection: about 2.7%.

SMILES	CF NFkB inh	KKLEB cytotox	Peg3 prom inh	Shn3 3UTR inh	HIF-2a inh	MITF TRPM1 inh
Cc1ccc2nc(NNC(=O)c3ccc4c(c3)OCCO4)sc2c1	25.0	-16.4	-10.5	-10.7	-18.2	/
Cc1ccc(O)c(Nc2c3ccccc3nc3ccccc23)c1	-24.6	-9.8	61.1*	4.4	9.8	-0.8
Clc1ccccc1OCc1nn2c(-c3ccncc3)nnc2s1	14.5	-12.4	-8.8	9.4	2.1	5.4
CCC1CCCCN1CCCNC(=O)c1ccc(/C=C2/Sc3ccccc3NC2=O)cc1 (stereo unspecified)	5.6	-2.9	99.4*	22.1	-33.3	28.4
O=C1NC[C@H](CCCCN2C[C@H](Cc3ccccc3)N(Cc3ccccc3)C(=O)C2=O)N(CCc2ccccc2)C1=O	/	/	/	/	-4.5	/
Cc1ccc(S(=O)(=O)n2ccc3c(OCCOCCSCC(NC(=O)OC(C)(C)C)C(=O)O)cccc32)cc1 (stereo unspecified)	1.2	5.5	26.7	13.4	17.0	4.5
COc1ccc(-c2nc3c(Cl)cc(C(F)(F)F)cn3c2Cc2ccsc2)cc1OC	/	/	/	/	-2.2	/
Cc1cc(N2CCCC2)nc2ccc(NC(=S)NCCCN3CCC(C)CC3)cc12	-23.6	-1.3	98.4*	14.6	17.6	29.8
COC(=O)c1ccc2c(c1O)C(=O)c1ccccc1C2=O	46.5	11.3	-133.6	-21.6	-152.8	97.1*
CC[C@]12c3[nH]c4ccc(OC)cc4c3CCN1C(=O)C(CC(=O)NCC13CC4CC(CC(C4)C1)C3)C[C@@H]2C(=O)N1CCN(C(=O)C2CC2)CC1 (stereo partly specified)	11.2	-4.5	-1.3	5.4	4.7	3.5
CC1CCN(CCCn2c(SCC(=O)Nc3ccccc3Cl)nc3ccccc3c2=O)CC1	-16.3	-9.4	8.7	-12.2	4.3	-20.0
O=C1ON=C(c2ccccc2)/C1=C/c1ccc(-c2ccccc2[N+](=O)[O-])o1	40.2	-17.5	102.7*	?	97.7*	67.1*
O=C(OC1CC2CC1[C@H]1CCCCN1C2=O)N1CCN(C(=O)c2ccccc2)CC1 (stereo partly specified)	/	/	/	/	11.4	/
Cc1ccc(C(=O)NCC#N)cc1	10.5	-27.8	6.1	5.0	15.1	1.1
COc1cc2c(cc1NC(=O)C(Cl)Cl)-c1ccc(NC(=O)C(Cl)Cl)cc1C2	-10.2	-14.2	95.6*	6.7	-59.6	74.2*
Cc1ccnc(NC(=O)c2cc3ccccc3o2)c1	0.3	-41.3	51.1*	57.2	35.4	40.2
COc1ccccc1/C=N\NC(=O)c1c(C)nc2ccc(Cl)cn12	-2.4	4.1	14.8	8.5	15.6	-4.3
CN(C)c1ccnc2sc(C(=O)c3ccc(Br)cc3)c(N)c12	-19.3	15.7	-199.1	-61.8	-200.0	-63.4
CCN(CC)CCNC(=O)c1ccc2c(c1NCCO)C(=O)c1ccccc1C2=O	76.7*	-51.7*	111.1*	25.4	61.6*	/
Cc1ccc(CSc2nc3ccncc3[nH]2)cc1	-0.4	-69.6*	-33.6	19.6	-19.0	-0.5
CC(C)(C)C1=CC(=O)C(=O)C(C(C)(C)C)=C1	39.8	-13.1	73.4*	-3.2	42.0*	/
CC1=CC(=O)C(C(C)C)=C/C1=C(\c1cc(C(C)C)c(OP(=O)(O)O)cc1C)c1ccccc1C(=O)O	-31.4	11.9	67.0*	9.5	22.2	-8.9
COC(=O)[C@]12CCCCC=C1N(CCC1=CCCCC1)C(=O)[C@H](CC(=O)N1CCCC1)C2	/	/	/	/	2.5	/
O=C(Nc1ccc(Cl)cc1)Nc1nnc(-c2ccncc2)s1	84.0*	-89.2*	63.8*	-14.9	-9.1	7.0
CCN1C(=O)/C(=C/N(C(C)=O)c2ccccc2)N(c2ccccc2)C1=S	20.1	-6.5	23.6	-20.7	86.4*	5.5
SMILES	CF NFkB inh	KKLEB cytotox	Peg3 prom inh	Shn3 3UTR inh	HIF-2a inh	MITF TRPM1 inh
CCCC1NC(=O)c2cccnc2-n2c1nc1ccc(Br)cc1c2=O (stereo unspecified)	-1.4	0.9	48.0	-8.8	8.0	/
CC(=O)Oc1ccc(-c2nc3ccccc3c(=O)o2)cc1	0.7	12.2	77.3*	4.6	23.5	5.6
Nc1ccc2c(c1)C(=O)c1ccccc1-2	4.6	1.2	-24.2	2.6	-5.3	-11.9
Cc1cccc(NC2=C/C(=N/S(=O)(=O)c3cccs3)c3ccccc3C2=O)c1	93.2*	-64.6*	45.2	93.4*	7.2	102.3*
CCN(CC)CCC(=O)N1C/C(=C/c2ccccc2)C(=O)/C(=C\c2ccccc2)C1	86.0*	-46.3	94.2*	74.8	82.7*	/
CC(=O)C1=C(C)NC(SCC(=O)c2ccc(Cl)c(Cl)c2)=C(C#N)C1c1ccco1 (stereo unspecified)	-11.9	0.4	12.9	2.8	-7.0	-4.2
CC(C)(C)c1ccc(C(=O)N2CCOC23CCCCC3)cc1	19.3	-5.1	-12.4	11.3	-28.8	/
S=c1[nH]nc(C2CCCCC2)n1/N=C/c1ccncc1	84.8*	-11.9	2.4	-7.1	10.6	-3.4
O=S(=O)(Nc1ccccc1)c1ccc(-c2cnc(C3CC3)o2)cc1	21.9	-6.2	16.9	9.6	3.4	26.4
COc1cnc(-c2ccccn2)nc1N(C)c1ccccc1	-2.6	-17.3	-50.1	88.6*	-172.7	18.2
N#Cc1c(-c2ccc(Cl)cc2)c(-c2ccc(Cl)cc2)nn(CCOC(=O)CCC(=O)O)c1=O	5.2	-4.5	4.5	5.5	12.8	11.0
C/C(=N\NC(=O)c1cc(C)nc2ccccc12)c1ccccn1	-58.0	11.0	45.7	95.5*	-8.2	88.9*
COCC(C)n1c(C)cc(C(=O)COC(=O)c2cnc(Cl)c(Cl)c2)c1C (stereo unspecified)	-9.6	3.8	16.4	4.2	7.8	6.8
COC(=O)[C@H](NC(=O)c1cc(-c2ccccc2)sc1N)C(C)C	/	/	/	/	-73.1	/
CCOC(=O)N1CCc2cc(OC)c(OC)c3c2c1cc1cc(OC)c(OC)cc13	6.5	-6.7	50.8*	4.8	-28.3	22.2
COc1ccc(OCC(=O)Nc2cccc(NC(=O)COc3ccc(OC)cc3)n2)cc1	48.7	-62.9*	-117.5	-37.3	-74.0	-36.1
C#CCOCCOCCOCCNc1nc(N2CCN(C(=O)CCCCCCCCCCNC(=O)[C@@H](CCSC)n3cc(CCO)nn3)CC2)nc(N2CCN(C(=O)CCCCCCCCCCNC(=O)[C@H](CCCN=C(N)N)n3cc(C[C@@H](C)CC)nn3)CC2)n1	10.1	4.0	7.1	49.7	-8.6	68.7*
O=C(O)CNC(=O)C(CS)Cc1ccccc1 (stereo unspecified)	54.7*	15.9	-8.6	10.0	25.4	3.6
CC[n+]1c(C)sc2c(C)cc(C)cc21	-13.1	2.6	-1.2	5.5	10.2	8.1
